Assay results published in the supplement of paper PMC10849652.
The full data set covers some 8,800 targets. This sample favours those with a hit. About 0.5% of all pairs of compound and target were hits. Values without a mark were called inactive.

Key:
Test in all cases: log2 fold change, soluble protein after heating vs DMSO (PISA); higher = thermal stabilisation; K562 lysate, 10 uM; active = over 0.2 and 3.5 SD of the protein, either way, in both replicates (recomputed)
[1] = compound: CS(=O)(=O)CCNCc1ccc(-c2ccc3ncnc(Nc4ccc(OCc5cccc(F)c5)c(Cl)c4)c3c2)o1 [lapatinib]
Method in brief: (§1)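 Soluble protein was defined as the supernatant remaining after 21,000xg for 90 min, following pooling of heated aliquots and adjustment to 0.5% NP-40 at 4°C. Before that, crude K562 extract at 1 mg/mL protein in PBS pH 7.4 with 1 mM MgCl2 was treated with 10 μM compound for 30 min and heated for 3 min across 48°C-58°C. Quantification used TMTpro 16plex LC-MS/MS with channel sums equalised, and values are log-two fold changes in thermal stability relative to solvent controls from duplicates.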

[2] = compound: CS(=O)(=O)N1CCN(Cc2cc3nc(-c4cccc5[nH]ncc45)nc(N4CCOCC4)c3s2)CC1 [pictilisib]
Method in brief: as §1

[3] = compound: C[C@@H](Oc1cc(-c2cnn(C3CCNCC3)c2)cnc1N)c1c(Cl)ccc(F)c1Cl [crizotinib]
Method in brief: as §1

[4] = compound: C[C@H](C1=CC=C(C=C1)C(=O)NC2=C3C=CNC3=NC=C2)N
Method in brief: as §1

[5] = compound: C[C@H](Nc1ncnc2nc[nH]c12)c1cc2cccc(Cl)c2c(=O)n1-c1ccccc1 [duvelisib]
Method in brief: as §1

[6] = compound: Cc1cc(Nc2cc(CN3CCOCC3)c3nc(C)c(Cc4ccc(Cl)cc4F)n3n2)n[nH]1 [gandotinib]
Method in brief: as §1

[7] = compound: Cc1cc(Nc2cc(N3CCN(C)CC3)nc(Sc3ccc(NC(=O)C4CC4)cc3)n2)n[nH]1 [tozasertib]
Method in brief: as §1

[8] = compound: Cc1ccc(-n2nc(C(C)(C)C)cc2NC(=O)Nc2ccc(OCCN3CCOCC3)c3ccccc23)cc1 [doramapimod]
Method in brief: as §1

[9] = compound: Cc1ccc(NC(=O)c2ccc(CN3CC[C@H](N(C)C)C3)c(C(F)(F)F)c2)cc1Nc1nccc(-c2cncnc2)n1 [bafetinib]
Method in brief: as §1

[10] = compound: Cc1cccc(CC(=O)N2CCc3c2ccc(-c2cn(C)c4ncnc(N)c24)c3F)n1
Method in brief: as §1

[11] = compound: Cc1nc(Nc2ncc(C(=O)Nc3c(C)cccc3Cl)s2)cc(N2CCN(CCO)CC2)n1 [dasatinib]
Method in brief: as §1

[12] = compound: Cn1cc(-c2ccc3c(c2)CCN3C(=O)Cc2cccc(C(F)(F)F)c2)c2c(N)ncnc21
Method in brief: as §1

[13] = compound: Cn1cc(CNCC2CCN(c3ncc(C(=O)NO)cn3)CC2)c2ccccc21 [quisinostat]
Method in brief: as §1

[14] = compound: NC(=O)Nc1cc(-c2cccc(F)c2)sc1C(=O)N[C@H]1CCCNC1
Method in brief: as §1

[15] = compound: NC(=O)c1cnc(N[C@@H]2CCCC[C@@H]2N)nc1Nc1cccc(-n2nccn2)c1
Method in brief: as §1

[16] = compound: NC1(c2ccc(-c3nc4ccn5c(=O)[nH]nc5c4cc3-c3ccccc3)cc2)CCC1
Method in brief: as §1

[17] = compound: Cc1cn(-c2cc(NC(=O)c3ccc(C)c(Nc4nccc(-c5cccnc5)n4)c3)cc(C(F)(F)F)c2)cn1 [nilotinib]
Method in brief: as §1

[18] = compound: Cc1nc(Nc2n[nH]c3c2CN(C(=O)N[C@H](CN(C)C)c2ccccc2)C3(C)C)c2sccc2n1
Method in brief: as §1

[19] = compound: Cc1ncc(-c2ccnc(Nc3ccc(S(C)(=O)=O)cc3)n2)n1C(C)C
Method in brief: as §1

[20] = compound: Cn1cncc1[C@@](N)(c1ccc(Cl)cc1)c1ccc2c(c1)c(-c1cccc(Cl)c1)cc(=O)n2C [tipifarnib]
Method in brief: as §1

Sequence of UniProt Q99574 (Q99574 whole entry, looked up): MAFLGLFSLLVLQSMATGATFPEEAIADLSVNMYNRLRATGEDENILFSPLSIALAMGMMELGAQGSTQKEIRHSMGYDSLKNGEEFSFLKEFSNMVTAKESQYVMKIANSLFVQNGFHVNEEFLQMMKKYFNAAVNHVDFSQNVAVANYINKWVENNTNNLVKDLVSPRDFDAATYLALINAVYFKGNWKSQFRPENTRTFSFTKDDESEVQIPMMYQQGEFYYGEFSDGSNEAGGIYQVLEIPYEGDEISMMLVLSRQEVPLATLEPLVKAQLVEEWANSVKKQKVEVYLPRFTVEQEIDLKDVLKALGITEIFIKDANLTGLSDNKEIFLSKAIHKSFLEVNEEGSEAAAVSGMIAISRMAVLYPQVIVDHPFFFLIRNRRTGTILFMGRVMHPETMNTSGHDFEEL
Sequence of UniProt P53611 (P53611 whole entry, looked up): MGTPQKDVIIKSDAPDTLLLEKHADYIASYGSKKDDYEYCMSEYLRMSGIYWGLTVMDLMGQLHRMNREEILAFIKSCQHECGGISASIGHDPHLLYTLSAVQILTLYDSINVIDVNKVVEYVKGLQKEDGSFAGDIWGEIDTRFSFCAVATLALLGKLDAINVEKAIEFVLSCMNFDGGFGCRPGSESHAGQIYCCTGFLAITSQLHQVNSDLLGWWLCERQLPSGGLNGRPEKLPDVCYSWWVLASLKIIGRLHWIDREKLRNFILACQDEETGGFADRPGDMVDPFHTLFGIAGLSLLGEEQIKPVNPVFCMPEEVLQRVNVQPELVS
Sequence of UniProt Q15283 (Q15283 whole entry, looked up): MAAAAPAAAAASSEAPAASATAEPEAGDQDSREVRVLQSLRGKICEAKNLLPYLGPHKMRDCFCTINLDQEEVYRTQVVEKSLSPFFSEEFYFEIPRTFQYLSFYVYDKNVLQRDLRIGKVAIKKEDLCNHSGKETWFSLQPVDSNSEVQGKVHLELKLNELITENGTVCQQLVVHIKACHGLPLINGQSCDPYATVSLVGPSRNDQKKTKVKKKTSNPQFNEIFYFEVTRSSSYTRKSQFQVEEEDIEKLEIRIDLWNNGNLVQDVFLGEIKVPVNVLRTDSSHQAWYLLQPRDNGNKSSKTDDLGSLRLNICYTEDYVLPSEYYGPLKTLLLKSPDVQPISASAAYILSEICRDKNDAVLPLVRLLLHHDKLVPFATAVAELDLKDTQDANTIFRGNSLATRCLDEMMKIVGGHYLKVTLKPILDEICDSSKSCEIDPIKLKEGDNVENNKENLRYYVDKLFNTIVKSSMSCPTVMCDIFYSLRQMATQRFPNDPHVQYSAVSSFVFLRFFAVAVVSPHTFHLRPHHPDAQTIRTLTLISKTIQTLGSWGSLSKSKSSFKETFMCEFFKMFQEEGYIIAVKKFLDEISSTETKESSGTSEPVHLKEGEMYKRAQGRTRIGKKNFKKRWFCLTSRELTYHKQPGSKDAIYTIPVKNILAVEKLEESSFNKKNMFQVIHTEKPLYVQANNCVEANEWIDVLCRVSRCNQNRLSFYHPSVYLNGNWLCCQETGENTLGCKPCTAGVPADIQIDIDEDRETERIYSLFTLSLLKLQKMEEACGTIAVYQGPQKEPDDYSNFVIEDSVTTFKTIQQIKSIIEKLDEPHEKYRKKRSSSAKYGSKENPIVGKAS
Sequence of UniProt Q9BWF3 (Q9BWF3 whole entry, looked up): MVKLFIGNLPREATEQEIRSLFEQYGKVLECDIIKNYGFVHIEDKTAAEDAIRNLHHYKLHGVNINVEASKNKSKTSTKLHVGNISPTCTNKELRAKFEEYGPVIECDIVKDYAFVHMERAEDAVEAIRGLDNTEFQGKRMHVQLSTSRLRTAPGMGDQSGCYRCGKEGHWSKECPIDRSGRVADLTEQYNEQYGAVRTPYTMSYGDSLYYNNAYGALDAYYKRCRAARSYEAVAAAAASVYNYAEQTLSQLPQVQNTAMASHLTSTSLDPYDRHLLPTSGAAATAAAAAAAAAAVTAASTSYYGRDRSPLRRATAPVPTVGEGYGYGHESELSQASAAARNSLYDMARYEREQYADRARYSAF
Sequence of UniProt Q9UPU9 (Q9UPU9 whole entry, looked up): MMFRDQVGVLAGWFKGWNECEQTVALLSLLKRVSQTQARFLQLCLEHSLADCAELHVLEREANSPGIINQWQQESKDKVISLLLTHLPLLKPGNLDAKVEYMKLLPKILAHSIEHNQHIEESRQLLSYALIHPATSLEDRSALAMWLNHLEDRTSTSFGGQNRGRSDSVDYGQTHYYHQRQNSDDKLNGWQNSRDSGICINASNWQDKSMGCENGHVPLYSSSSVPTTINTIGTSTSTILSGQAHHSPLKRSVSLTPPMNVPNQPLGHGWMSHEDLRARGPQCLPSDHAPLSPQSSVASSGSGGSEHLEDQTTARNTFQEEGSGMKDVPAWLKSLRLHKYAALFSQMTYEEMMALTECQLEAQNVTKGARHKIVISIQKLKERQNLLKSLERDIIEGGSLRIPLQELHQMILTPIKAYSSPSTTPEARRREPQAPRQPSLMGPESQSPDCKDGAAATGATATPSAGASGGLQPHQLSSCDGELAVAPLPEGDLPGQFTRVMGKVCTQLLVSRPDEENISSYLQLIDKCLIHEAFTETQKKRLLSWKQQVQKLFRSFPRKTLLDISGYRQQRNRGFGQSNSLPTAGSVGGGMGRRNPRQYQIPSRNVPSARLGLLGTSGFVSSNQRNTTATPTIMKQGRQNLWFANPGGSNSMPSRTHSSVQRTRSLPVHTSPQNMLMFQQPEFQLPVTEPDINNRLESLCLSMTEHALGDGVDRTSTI
Sequence of UniProt Q9BXT8 (Q9BXT8 whole entry, looked up): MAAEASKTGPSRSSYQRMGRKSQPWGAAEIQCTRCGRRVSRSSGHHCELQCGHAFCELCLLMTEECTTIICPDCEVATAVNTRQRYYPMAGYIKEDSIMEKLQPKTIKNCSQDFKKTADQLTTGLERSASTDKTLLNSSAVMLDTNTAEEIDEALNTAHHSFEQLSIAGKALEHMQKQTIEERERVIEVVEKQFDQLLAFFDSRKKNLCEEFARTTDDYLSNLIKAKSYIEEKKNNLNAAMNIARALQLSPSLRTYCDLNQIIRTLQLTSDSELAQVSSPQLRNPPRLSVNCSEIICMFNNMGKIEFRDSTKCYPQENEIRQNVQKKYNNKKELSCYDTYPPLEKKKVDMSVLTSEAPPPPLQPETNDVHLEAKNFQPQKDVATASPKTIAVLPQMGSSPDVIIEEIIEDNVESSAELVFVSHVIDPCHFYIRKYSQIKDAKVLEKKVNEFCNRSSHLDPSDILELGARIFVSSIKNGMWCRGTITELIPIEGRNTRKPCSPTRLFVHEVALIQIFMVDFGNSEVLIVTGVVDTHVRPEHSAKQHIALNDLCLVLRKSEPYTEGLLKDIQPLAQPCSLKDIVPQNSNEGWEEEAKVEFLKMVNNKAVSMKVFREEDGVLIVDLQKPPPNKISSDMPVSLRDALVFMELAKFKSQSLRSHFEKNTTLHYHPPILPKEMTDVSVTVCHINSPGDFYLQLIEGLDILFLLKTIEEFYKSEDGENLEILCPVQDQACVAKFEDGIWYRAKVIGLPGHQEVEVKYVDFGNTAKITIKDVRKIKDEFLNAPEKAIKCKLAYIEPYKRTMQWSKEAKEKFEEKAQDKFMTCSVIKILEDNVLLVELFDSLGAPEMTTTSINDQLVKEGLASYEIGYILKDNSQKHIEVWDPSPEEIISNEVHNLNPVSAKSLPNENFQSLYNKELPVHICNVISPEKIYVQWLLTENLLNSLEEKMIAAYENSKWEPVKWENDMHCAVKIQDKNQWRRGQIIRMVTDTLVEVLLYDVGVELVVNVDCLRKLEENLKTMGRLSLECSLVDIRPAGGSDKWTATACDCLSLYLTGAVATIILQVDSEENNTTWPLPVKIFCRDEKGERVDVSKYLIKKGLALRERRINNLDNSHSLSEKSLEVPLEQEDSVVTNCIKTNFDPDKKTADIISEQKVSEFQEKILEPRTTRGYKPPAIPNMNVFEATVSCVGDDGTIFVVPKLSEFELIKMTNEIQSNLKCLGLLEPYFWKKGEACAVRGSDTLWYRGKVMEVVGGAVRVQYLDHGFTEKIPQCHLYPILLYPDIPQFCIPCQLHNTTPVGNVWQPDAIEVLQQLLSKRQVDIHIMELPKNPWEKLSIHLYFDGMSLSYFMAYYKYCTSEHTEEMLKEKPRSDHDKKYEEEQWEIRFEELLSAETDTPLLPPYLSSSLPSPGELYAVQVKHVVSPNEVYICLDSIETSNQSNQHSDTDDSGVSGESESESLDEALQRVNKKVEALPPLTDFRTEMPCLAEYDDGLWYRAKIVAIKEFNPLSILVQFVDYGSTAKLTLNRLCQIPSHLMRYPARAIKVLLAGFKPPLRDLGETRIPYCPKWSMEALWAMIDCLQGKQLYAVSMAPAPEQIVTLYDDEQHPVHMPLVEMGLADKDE
Sequence of UniProt P58004 (P58004 whole entry, looked up): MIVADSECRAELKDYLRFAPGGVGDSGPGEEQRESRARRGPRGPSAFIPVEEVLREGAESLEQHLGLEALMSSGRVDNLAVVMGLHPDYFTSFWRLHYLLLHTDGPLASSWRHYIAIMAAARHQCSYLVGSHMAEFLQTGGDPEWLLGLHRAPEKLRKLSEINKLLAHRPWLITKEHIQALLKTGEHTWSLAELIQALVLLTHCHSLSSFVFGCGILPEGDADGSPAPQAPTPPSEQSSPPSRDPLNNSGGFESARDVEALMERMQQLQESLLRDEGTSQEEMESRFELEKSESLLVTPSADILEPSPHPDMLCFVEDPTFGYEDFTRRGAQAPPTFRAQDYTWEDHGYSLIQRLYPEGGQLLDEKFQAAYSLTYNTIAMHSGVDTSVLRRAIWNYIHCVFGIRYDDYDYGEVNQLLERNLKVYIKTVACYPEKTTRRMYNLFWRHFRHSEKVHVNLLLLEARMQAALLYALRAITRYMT
Sequence of UniProt O43819 (O43819 whole entry, looked up): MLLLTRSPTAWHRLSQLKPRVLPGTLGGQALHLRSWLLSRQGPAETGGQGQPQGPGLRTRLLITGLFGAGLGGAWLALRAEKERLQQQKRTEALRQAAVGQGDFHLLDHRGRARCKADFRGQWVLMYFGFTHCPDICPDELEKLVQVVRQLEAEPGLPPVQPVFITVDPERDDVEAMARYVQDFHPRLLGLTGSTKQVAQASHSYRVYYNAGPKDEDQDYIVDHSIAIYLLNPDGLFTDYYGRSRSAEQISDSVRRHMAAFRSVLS

Target	log2 fold change [1]	log2 fold change [2]	log2 fold change [3]	log2 fold change [4]	log2 fold change [5]	log2 fold change [6]	log2 fold change [7]	log2 fold change [8]	log2 fold change [9]	log2 fold change [10]	log2 fold change [11]	log2 fold change [12]	log2 fold change [13]	log2 fold change [14]	log2 fold change [15]	log2 fold change [16]	log2 fold change [17]	log2 fold change [18]	log2 fold change [19]	log2 fold change [20]
SAMD4A (UniProt Q9UPU9)	0.282	0.047	-0.041	-0.064	-0.046	-0.036	0.088	0.019	-0.215	0.101	-0.228	-0.005	-0.069	0.058	-0.023	0.012				
ROCK1 (UniProt Q13464)	-0.003	-0.021	0.011		0.006	-0.04	0.027	-0.025	-0.016	0.031	-0.004	0.011	-0.01		0.009	0.013	-0.013	-0.001	0.006	0.001
RASA2 (UniProt Q15283)	0.026	-0.089	-0.014	-0.007	-0.045	-0.087	0.013	0.072	-0.078	0.096	-0.015	0	-0.071	-0.011	0.042	-0.031	-0.049	-0.037	0.063	0.018
RDH14 (UniProt Q9HBH5)	0.082	-0.028	0.009	-0.191	0.002	0.176	0.043	0	-0.005	0.198	0.023	0.009	-0.016	-0.011	-0.077	0.048	0.008	-0.006	0.004	0.065
RABGGTB (UniProt P53611)	-0.02	0.006	-0.031	0.135	0.043	-0.051	-0.023	0.016	-0.087	0.028	0.017	-0.009	-0.02	0.033	-0.016	0.031	0.005	0.003	0.006	-0.013
RPAP1 (UniProt Q9BWH6)	-0.012	-0.027	-0.026	-0.026	0.021	-0.002	0.018	0.001	-0.041	0	-0.027	0.032	-0.02	0.013	0.029	0.004	-0.002	0.014	-0.01	-0.01
RYR1 (UniProt P21817)	0.028	-0.048	-0.229	-0.017	-0.032	-0.027	0.04	0.112	-0.13	0.016	-0.032	-0.061	-0.392 (active)	0.046	0.029	0.003				
SESN2 (UniProt P58004)	-0.085	-0.047	-0.042	0.041	0.047	0.038	-0.006	-0.031	-0.15	0.003	-0.023	0.028	-0.051	0.092	0.034	-0.057	0.019	0.027	0.021	0.007
SERPINI1 (UniProt Q99574)	0.034	-0.061	0.001	0.036	0.007	0.055	0.014	-0.042	-0.065	0.04	0.038	-0.013	0.035	0.003	0.009	-0.015	-0.04	-0.013	-0.034	0.036
SCO2 (UniProt O43819)	0.118	-0.057	0.026	-0.163	0.092	0.048	-0.007	0.002	0.029	0.101	-0.05	0.106	0.007	-0.005	0.05	-0.1	0.15	-0.283	-0.337	-0.062
RBM4 (UniProt Q9BWF3)	-0.015	-0.01	0.018	0.183	-0.003	-0.097	0.075	-0.109	-0.02	-0.069	0.032	0.03	0.033	0.034	0.046	0.029	-0.086	-0.011	0.029	-0.067
RNF17 (UniProt Q9BXT8)	-0.02	0.031	0.105	0.08	-0.071	0.028	0.119	0.006	-0.285	-0.257	-0.055	0.061	0.142	0.054	0.046	0.043				
